Measurements: article PMC13494018

B1: d1r7_design_ppi_241_dldesign_0_cycle0_af2pred (protein)
chain: SELEARGERIKREAEELRRRAEASTDAEEALAYATELVALAAEAAALGDSEAASVAVRAAAAAHAHAQALRA
B2: d1r7_design_ppi_393_dldesign_0_cycle1_af2pred (protein)
chain: EKLHPQAVAALKAQARNAAKLDPETMKKMAENVAKLVTLLSPAKAKEAEKVKELLLKAAEAKKKGAGEETLKALVEEAAKVIAE
B3: d1r7_design_ppi_628_dldesign_0_cycle1_af2pred (protein)
chain: AEALLKEAEEVKARAAELAATGPEGIVEAAKLVAEMRRKGVENPEVRERVDALYREASAEIARQQRAWIAQQAAAR
B4: d1r7_design_ppi_719_dldesign_0_cycle0_af2pred (protein)
chain: SGAKAAIAAAKHNIKQAKKLLEEGDVEGALGHIKLAELATKAAEAEAKAAGDKEALKKAEELKKEVEELKKEAEKKKK
B5: d1r7_design_ppi_74_dldesign_0_cycle1_af2pred (protein)
chain: AKEKAEELYKKFSEEINKSLALLGKAGLAAVEDPAKGAELFKKAKAELEEAKKYAKKLEELDPELGKKAKAELKKVQDLYDGTYKANV
B6: d1r7_design_ppi_815_dldesign_0_cycle0_af2pred (protein)
chain: MEDLEELLRLIAEAQRALKTDAEEGIKLAEEAAKKAEELGLEKAAKLLKEAAKAAKTDAEEGIRLLNQAATQAAREYSEK
B7: d1r7_design_ppi_702_dldesign_0_cycle0_af2pred (protein)
chain: SAEKETNLANAKGYLALAKAYTKGATYYATKEGDLEKAKELYEKAKEASKLAIEAAAKAGPEAAAKAKAEADEIDKENEKALKEAE
B8: d1r7_design_ppi_677_dldesign_0_cycle0_af2pred (protein)
chain: VEEKIRGIEEAGRLGAEASPELAAEIEAFTKRAVEAARASGDEAVAGAALQAASLALIGAAWYAVDPEKGAAVLARARARLEALIA
B9: d1r7_design_ppi_147_dldesign_0_cycle1_af2pred (protein)
chain: AAAAAKATAKQIAAIAEEAIAKVKAATPEEAKKIAAEANQQIRALAAAAAAAHPEVAAAVAAAATAAIQRVLSTAIEVVSA
B10: d1r7_design_ppi_302_dldesign_0_cycle1_af2pred (protein)
chain: SPVAAQAEALRDAAVAVAKTGNPEAAAAAAHAAVAQMNRLALAHPEENATASSEAVATLEEVDRLRAAQRAAAG
B11: d1r7_design_ppi_682_dldesign_0_cycle1_af2pred (protein)
chain: ATAEQIQQVKNYAKAAIQAVKNAAASDKAEALAVAKIFADALLKQGKLTTPEAAKEAEKAAKEILATAKALAA
B12: d1r7_design_ppi_855_dldesign_0_cycle1_af2pred (protein)
chain: SAAAAQARAVANTAAAAAKQGVPAEEVVALVEGAAKTLAGDPAALQAMIDTLAELAKASTPEAAATLNKAAEAVKKVLA
B13: d1r7_design_ppi_77_dldesign_0_cycle1_af2pred (protein)
chain: SAVEDAANAIWEAAKAMAKAVPEAAATVDKLAREAVRALMLGDYEKAAKIVKEMAKAVAKADPKAAKKAEELAKKTVAKIKAA
B14: d1r7_design_ppi_733_dldesign_0_cycle0_af2pred (protein)
chain: MEEALKALEEAEEAAREAGDEESAEILEKAREEVKAGTPSEGALTVARAAAEAVARARAAGNEDLADRVRALANRAIAALSRAAIA
B15: d1r7_design_ppi_562_dldesign_0_cycle1_af2pred (protein)
chain: SEKAEKLKKETLEKAEKAVKEAEASPDPKEGIKILSEAAREAARAAAESPEAGSAALALTVSAMEEFAAKARA
B16: d1r7_design_ppi_300_dldesign_0_cycle0_af2pred (protein)
chain: MQVMLDAGEYLAKALKATGLEEAKEMAEEVLKAMKEAASLSPEEAESILGELMRKTIAKTGVVGAQAAALAYAHLAELKAA
B17: d1r7_design_ppi_719_dldesign_0_cycle1_af2pred (protein)
chain: SGAQAAVAAAQANLRQAKQLLEEGDYEGALGHIKLAKLAADAAKKQATAAGDQAAIDQATALQKEAEELEKEAKKALE
B18: d1r7_design_ppi_270_dldesign_0_cycle1_af2pred (protein)
chain: SMEKALEYLEKAKKSLEEGDKAKAAGDKARALGYYQLAAAYAKSAAHLAKDNPELAKEAKELEKEAKAKLAEVRAA
B19: d1r7_design_ppi_446_dldesign_0_cycle1_af2pred (protein)
chain: GEAARNAEEIFADSRERARALAAEYRASGDPADLAIAAELEEALARAEEEGPAGGVRLIILTDGILQARAAAAA
B20: d1r7_design_ppi_29_dldesign_0_cycle1_af2pred (protein)
chain: SAATAVALAQAAITFGRSALAAAERAPPERGAKILEAAAEILTAAAAQAPALAAETQALAAEARERAAELAAAAAA
B21: d1r7_design_ppi_252_dldesign_0_cycle1_af2pred (protein)
chain: VKEEAVALAKEAAALAREAAELLAPDPLLAAQAQRLAERAEELAERAKAASEEEAKELLEEARVLLAQAELLLTIARQR
B22: d1r7_design_ppi_522_dldesign_0_cycle1_af2pred (protein)
chain: DPNEKARQLMNDAFQQATKLRAAGAANPATAAQDTAQGVQAVNEAKKKAAELASPEYAGKIEEMAKQLTSIISV
B23: d1r7_design_ppi_71_dldesign_0_cycle1_af2pred (protein)
chain: DYAAQQLALTTRAQEVAERAKKAGKELGNPEEAKKIQQLASLAQALAINPATFPQAEKKLEEAEKRAKKLEKKAKE
B24: d1r7_design_ppi_609_dldesign_0_cycle0_af2pred (protein)
chain: SELAEQALAAAESLIAEALRAAAEDPARAARLFASAKAVAEALKKIDPKLGEELLKKVEAAEAEAKAAIA
B25: d1r7_design_ppi_420_dldesign_0_cycle1_af2pred (protein)
chain: MTKAEVVAEAIAVAKEAAKIAKANKESPEVQELQKKALDLAFKALASNDAAEAQKYAEKAKEVKKELEKKAKEL
B26: d1r7_design_ppi_529_dldesign_0_cycle1_af2pred (protein)
chain: DELEKAIKEAEKYIEELKKTIKEGVKNPEEALKLAEEAEKEGEKAAALGIVGAGVGQLAKAAAQALRNKIAA
B27: d1r7_design_ppi_538_dldesign_0_cycle0_af2pred (protein)
chain: MEEVKKKAEEAKKEIEKLYEEALKYAKEGDIEKAAEYISKMREKGLEAAEEVPELAEEILAYTGRKALEALLELGKASL
B28: d1r7_design_ppi_351_dldesign_0_cycle0_af2pred (protein)
chain: EELEEKKKKAIELLKKAKEKAEKIGDTAVAAAAENAIKAIEAGNLEAAISNARLAKAIAAEDPALKEAAELAKKALEELEEAKKLAEA
B29: d1r7_design_ppi_396_dldesign_0_cycle0_af2pred (protein)
chain: SSPVEQAMKVIEKYMKELAKVVGQEKADAAKNLLFGALAKGVHAGVEAAKAELQAAAKEIQKEIKDPEAQKIIQEATKEAIKELE
B30: d1r7_design_ppi_640_dldesign_0_cycle1_af2pred (protein)
chain: AQQAVQQTQKVVDETKEVYERAKKEGSPEVAEKLKELLAQAQNNLQMAQAGGAEAAQLMYQNAKKIYEEAKKYAEEEIKKEKE
B31: d1r7_design_ppi_733_dldesign_0_cycle1_af2pred (protein)
chain: VEEALKALEEAAKAAKEAGDEESAKILKEALEKVKAGTPAEGALTIAEKSAEAVKRALEKGNEELAEKILKLGQKAIAALSKAAIA
B32: d1r7_design_ppi_290_dldesign_0_cycle0_af2pred (protein)
chain: SAEAAEAEAAAARELAREMYALTPEEAAERMTALFLESPGRALRAATELVRAEGPAALPLAQAWLRAGVAAAQAA
B33: d1r7_design_ppi_855_dldesign_0_cycle0_af2pred (protein)
chain: SAAAAQARAVARMAAAAAESGVDAAEVLAVVTGAAQQLAADPAALQAMLDTLTALAAASTPEAAAVLAAAAAAVAAVLA
B34: d1r7_design_ppi_304_dldesign_0_cycle0_af2pred (protein)
chain: AAEAAAAAAATARASAAMAAFARRRLEEGAAAGPEALARAVAELEALAAHADPAIGAALRAALAATLAALAAAA
B35: d1r7_design_ppi_24_dldesign_0_cycle0_af2pred (protein)
chain: SELGAILDRASEVSKRAVEVEKKAKEKGLEEALELAREALKEVQAALSLIAKGGDLADAQAKLEEGEKLLEEAEKKLKEE
B36: d1r7_design_ppi_493_dldesign_0_cycle0_af2pred (protein)
chain: SMLKEKEEAEKKRERVEKLIKEAEEAAKEAEKIDPVSGRGLRGMVEAARRLMEEGNLEAAEKLAQVALDAAAGLAAAA
B37: d1r7_design_ppi_322_dldesign_0_cycle0_af2pred (protein)
chain: MTLEDLKRAAKAYLHGLANLAAGLGLEELAKKLREAAANVDDAKALKEGAELAKELAALSTPEAAEFAKLAAEVAKAAAKAVEAA
B38: d1r7_design_ppi_806_dldesign_0_cycle1_af2pred (protein)
chain: AKEEALRTLKSAAELAKVAADIAANVDPELAKKAKELAEKAKKLAEEAKKASEEEAKKLLEEGKKLLEEVRALTAEVARLAVAA

target: CD276, Q5ZPR3
Sequence (Q5ZPR3 whole entry): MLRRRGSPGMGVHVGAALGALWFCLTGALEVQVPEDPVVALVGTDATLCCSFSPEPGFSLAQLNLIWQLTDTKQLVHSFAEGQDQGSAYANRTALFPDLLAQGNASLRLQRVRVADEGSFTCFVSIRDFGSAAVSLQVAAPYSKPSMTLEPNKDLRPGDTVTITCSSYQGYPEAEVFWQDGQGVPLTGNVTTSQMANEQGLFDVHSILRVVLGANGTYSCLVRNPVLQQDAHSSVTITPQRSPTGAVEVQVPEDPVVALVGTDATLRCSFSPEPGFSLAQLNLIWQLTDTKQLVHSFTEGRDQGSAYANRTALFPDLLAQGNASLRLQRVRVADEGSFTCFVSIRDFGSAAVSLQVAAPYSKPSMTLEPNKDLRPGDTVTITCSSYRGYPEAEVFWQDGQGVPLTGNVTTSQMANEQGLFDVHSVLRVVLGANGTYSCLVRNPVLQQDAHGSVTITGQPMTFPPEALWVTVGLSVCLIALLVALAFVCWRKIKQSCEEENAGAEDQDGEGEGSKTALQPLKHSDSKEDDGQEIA

Binder | binding in a display sort
B1 | not found (inactive)
B2 | not found (inactive)
B3 | not found (inactive)
B4 | not found (inactive)
B5 | not found (inactive)
B6 | not found (inactive)
B7 | not found (inactive)
B8 | not found (inactive)
B9 | not found (inactive)
B10 | not found (inactive)
B11 | not found (inactive)
B12 | not found (inactive)
B13 | not found (inactive)
B14 | not found (inactive)
B15 | not found (inactive)
B16 | not found (inactive)
B17 | not found (inactive)
B18 | not found (inactive)
B19 | not found (inactive)

Binder | binding in a display sort
B20 | not found (inactive)
B21 | not found (inactive)
B22 | not found (inactive)
B23 | not found (inactive)
B24 | not found (inactive)
B25 | not found (inactive)
B26 | not found (inactive)
B27 | not found (inactive)
B28 | not found (inactive)
B29 | not found (inactive)
B30 | not found (inactive)
B31 | not found (inactive)
B32 | not found (inactive)
B33 | not found (inactive)
B34 | not found (inactive)
B35 | not found (inactive)
B36 | not found (inactive)
B37 | not found (inactive)
B38 | not found (inactive)
